“And” between values parts separate entries of the source, which are not always exact repeats. Equal values may be shown once. Hit rate of the full screen: of about 5,500 compounds, about 2,000 (36%) were called active. Not shown: some 18% with an inconclusive outcome. Cut-off read from the data, not from the text of the source: active = normalized growth mostly below about 0.91 (no sharp cut-off); inconclusive = no clear call, values can overlap the other calls; inactive = mostly above about 0.92. The list shows a part of the results.
Experiment: chemical genetic growth profiling, strain panel (AID 1159580);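 note: tested at 20 µM; growth read once vehicle control cultures reached saturation at 30 °C; 1 = growth at the plate median or of vehicle wells; lower values mean less growth of the strain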
Conditions: growth OD

Measured: normalized growth

CNCCC(Oc1ccc(C(F)(F)F)cc1)c1ccccc1 (stereo unspecified)
inactive: S. cerevisiae deletion strains, locus YJR075W, strain HOC1, active compounds read low 0.985 and 1.01 | S. cerevisiae deletion strains, locus YKL009W, strain mrt4, active compounds read low 0.959 | S. cerevisiae deletion strains, locus YKL068W, active compounds read low 1 | S. cerevisiae deletion strains, locus YKL085W, strain MDH1 (second series), active compounds read low 0.999 | S. cerevisiae deletion strains, locus YKL085W, strain MDH1, active compounds read low 0.999 | S. cerevisiae deletion strains, locus YKL160W, strain elf1, active compounds read low 0.984 | S. cerevisiae deletion strains, locus YKL190W, strain CNB1, active compounds read low 1.01 | S. cerevisiae deletion strains, locus YKR001C, strain vps1, active compounds read low 1.01 | S. cerevisiae deletion strains, locus YKR026C, strain gcn3, active compounds read low 0.983 | S. cerevisiae deletion strains, locus YKR091W, strain srl3, active compounds read low 0.991 | S. cerevisiae deletion strains, locus YLL001W, strain dnm1, active compounds read low 0.979 | S. cerevisiae deletion strains, locus YLL026W, active compounds read low 0.987 | S. cerevisiae deletion strains, locus YLL041C, strain sdh2, active compounds read low 0.988 | S. cerevisiae deletion strains, locus YLR027C, strain aat2, active compounds read low 0.99 | S. cerevisiae deletion strains, locus YLR058C, strain SHM2, active compounds read low 1.01 | S. cerevisiae deletion strains, locus YLR102C, strain apc9, active compounds read low 0.987 | S. cerevisiae deletion strains, locus YLR113W, strain HOG1, active compounds read low 1.01 | S. cerevisiae deletion strains, locus YLR221C, strain rsa3, active compounds read low 0.985 | S. cerevisiae deletion strains, locus YLR258W, strain gsy2, active compounds read low 0.99 | S. cerevisiae deletion strains, locus YLR262C, strain YPT6 (second series), active compounds read low 1.04 | S. cerevisiae deletion strains, locus YLR268W, strain sec22, active compounds read low 0.985 | S. cerevisiae deletion strains, locus YLR320W, strain mms22, active compounds read low 0.968 | S. cerevisiae deletion strains, locus YLR330W, strain CHS5, active compounds read low 1.01 | S. cerevisiae deletion strains, locus YLR342W, strain FKS1 (second series), active compounds read low 0.982 | S. cerevisiae deletion strains, locus YLR342W, strain FKS1, active compounds read low 0.988 | S. cerevisiae deletion strains, locus YLR357W, strain rsc2, active compounds read low 0.977 | S. cerevisiae deletion strains, locus YLR370C, strain arc18, active compounds read low 0.981 | S. cerevisiae deletion strains, locus YLR371W, strain rom2, active compounds read low 0.985 | S. cerevisiae deletion strains, locus YLR384C, strain iki3, active compounds read low 0.97 | S. cerevisiae deletion strains, locus YLR418C, strain cdc73, active compounds read low 0.983 | S. cerevisiae deletion strains, locus YML016C, strain PPZ1, active compounds read low 1.02 | S. cerevisiae deletion strains, locus YML032C, strain rad52, active compounds read low 0.998 | S. cerevisiae deletion strains, locus YML120C, strain ndi1, active compounds read low 0.993 | S. cerevisiae deletion strains, locus YML124C, strain tub3, active compounds read low 0.992 | S. cerevisiae deletion strains, locus YMR058W, strain fet3, active compounds read low 0.99 | S. cerevisiae deletion strains, locus YMR078C, strain ctf18, active compounds read low 0.999 | S. cerevisiae deletion strains, locus YMR125W, strain sto1, active compounds read low 0.989 | S. cerevisiae deletion strains, locus YMR129W, active compounds read low 0.998 | S. cerevisiae deletion strains, locus YMR205C, strain PFK2, active compounds read low 0.967 | S. cerevisiae deletion strains, locus YMR223W, strain ubp8, active compounds read low 0.996 | S. cerevisiae deletion strains, locus YMR231W, strain pep5, active compounds read low 0.992 | S. cerevisiae deletion strains, locus YMR263W, strain SAP30, active compounds read low 0.995 | S. cerevisiae deletion strains, locus YMR307W, strain GAS1, active compounds read low 1.09 | S. cerevisiae deletion strains, locus YNL067W, strain RPL9B, active compounds read low 1.01 | S. cerevisiae deletion strains, locus YNL071W, strain lat1, active compounds read low 0.993 | S. cerevisiae deletion strains, locus YNL128W, strain TEP1, active compounds read low 0.992 and 1.03 | S. cerevisiae deletion strains, locus YNL153C, strain GIM3, active compounds read low 1.01 | S. cerevisiae deletion strains, locus YNL175C, strain NOP13, active compounds read low 1.01 | S. cerevisiae deletion strains, locus YNL183C, strain NPR1, active compounds read low 0.986 | S. cerevisiae deletion strains, locus YNL197C, strain WHI3, active compounds read low 0.979 | S. cerevisiae deletion strains, locus YNL209W, strain ssb2, active compounds read low 1.01 | S. cerevisiae deletion strains, locus YNL224C, strain SQS1, active compounds read low 1.04 | S. cerevisiae deletion strains, locus YNL233W, strain BNI4, active compounds read low 1.01 | S. cerevisiae deletion strains, locus YNL248C, strain rpa49, active compounds read low 0.99 | S. cerevisiae deletion strains, locus YNL250W, strain rad50, active compounds read low 0.996 | S. cerevisiae deletion strains, locus YNL271C, strain bni1, active compounds read low 0.99 | S. cerevisiae deletion strains, locus YNL298W, strain CLA4, active compounds read low 0.988 | S. cerevisiae deletion strains, locus YNL307C, strain MCK1, active compounds read low 0.993 | S. cerevisiae deletion strains, locus YNL322C, strain KRE1 (second series), active compounds read low 0.986 | S. cerevisiae deletion strains, locus YNL322C, strain KRE1, active compounds read low 1 | S. cerevisiae deletion strains, locus YNR049C, strain mso1, active compounds read low 0.987 | S. cerevisiae deletion strains, locus YNR052C, strain pop2, active compounds read low 1 | S. cerevisiae deletion strains, locus YOL006C, strain TOP1, active compounds read low 0.884 | S. cerevisiae deletion strains, locus YOL012C, strain htz1 0.953 | S. cerevisiae deletion strains, locus YOL147C, strain pex11, active compounds read low 0.995 | S. cerevisiae deletion strains, locus YOR001W, strain rrp6, active compounds read low 0.985 | S. cerevisiae deletion strains, locus YOR061W, strain CKA2, active compounds read low 1.01 | S. cerevisiae deletion strains, locus YOR069W, strain VPS5, active compounds read low 0.998 | S. cerevisiae deletion strains, locus YOR070C, strain gyp1, active compounds read low 0.99 | S. cerevisiae deletion strains, locus YOR080W, strain dia2, active compounds read low 0.997 | S. cerevisiae deletion strains, locus YOR083W, strain WHI5 (second series), active compounds read low 0.908 | S. cerevisiae deletion strains, locus YOR083W, strain WHI5, active compounds read low 0.982 | S. cerevisiae deletion strains, locus YOR106W, strain vam3, active compounds read low 0.986 | S. cerevisiae deletion strains, locus YOR136W, strain idh2, active compounds read low 0.99 | S. cerevisiae deletion strains, locus YOR144C, strain elg1, active compounds read low 0.995 | S. cerevisiae deletion strains, locus YOR184W, strain ser1, active compounds read low 1 | S. cerevisiae deletion strains, locus YOR231W, strain MKK1, active compounds read low 1.02 | S. cerevisiae deletion strains, locus YOR265W, strain rbl2, active compounds read low 0.995 | S. cerevisiae deletion strains, locus YOR270C, strain vph1, active compounds read low 0.9 | S. cerevisiae deletion strains, locus YOR290C, strain snf2, active compounds read low 0.981 | S. cerevisiae deletion strains, locus YOR316C, strain cot1, active compounds read low 1 | S. cerevisiae deletion strains, locus YPL051W, strain arl3, active compounds read low 0.992 | S. cerevisiae deletion strains, locus YPL055C, strain LGE1, active compounds read low 1.02 and 1 | S. cerevisiae deletion strains, locus YPL078C, strain atp4, active compounds read low 0.983 | S. cerevisiae deletion strains, locus YPL106C, strain sse1, active compounds read low 0.971 | S. cerevisiae deletion strains, locus YPL240C, strain hsp82, active compounds read low 0.997 | S. cerevisiae deletion strains, locus YPL241C, strain CIN2, active compounds read low 1 | S. cerevisiae deletion strains, locus YPL256C, strain CLN2, active compounds read low 1.06 | S. cerevisiae deletion strains, locus YPR119W, strain clb2, active compounds read low 1 | S. cerevisiae deletion strains, locus YPR141C, strain kar3, active compounds read low 0.999 | S. cerevisiae deletion strains, locus YPR163C, strain tif3, active compounds read low 0.998 | S. cerevisiae deletion strains, locus YPR167C, strain met16, active compounds read low 0.992 | S. cerevisiae deletion strains, strain wtn01, active compounds read low 1.01 | S. cerevisiae strains, strain wild type, active compounds read low 0.998
active: S. cerevisiae deletion strains, locus YLR039C, strain RIC1, active compounds read low 1.41 [resistant] | S. cerevisiae deletion strains, locus YLR262C, strain YPT6, active compounds read low 1.46 [resistant]
